Active and inactive are the calls of the source.

Assay [1] relates to PRMT1 (protein arginine N-methyltransferase 1). The assay can be described thus: PRMT1 binders on small-molecule microarrays, primary screen, biochemical, small-molecule microarray, 635 nm fluorescence (AID 1088).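 Further: binding of Prmt1 protein to compounds spotted on small-molecule microarray slides.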 To be noted: small-molecule microarray binding, higher = more signal.
The nature of assay [2]: yeast growth modulation, basal conditions, primary screen, YJM789 clinical isolate, OD600, 24 h (AID 1089).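 Further: growth of clinical yeast isolate S. cerevisiae YJM 789 seeded 1000 cells per well; test concentration not given here.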 To be noted: S. cerevisiae YJM789 growth, higher = more signal, called active from +8 up or from −8 down.
A short description of assay [3]: fission yeast growth modulation, primary screen, strain 972, OD600, 24 h, no modulator (AID 1090).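 Further: basal condition with compound alone and no growth modifier present; test concentration not given here.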 The settings on record: S. pombe 972 growth, higher = more signal, called active from +8 up or from −8 down.
A short description of assay [4]: S. cerevisiae growth modulation with rapamycin, primary screen, strain BY4716, OD600, 96 h (AID 1091). Further: test concentration not given here. To be noted: higher = more signal, called active from +8 up or from −8 down.
Assay [5] has as its target Torsin-1A-interacting protein 2 (Homo sapiens) (UniProt Q8NFQ8). The assay can be described thus: LULL1 binders on small-molecule microarray, primary screen, cell lysate, human LULL1 lysate, 635/667 nm fluorescence (AID 1092).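 Further: probe is lysate of COS7 cells overexpressing human LULL1; score merges per-feature 667 nm fluorescence with signal-to-noise.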 The settings on record: hLULL1 lysate binding, 635 nm fluorescence, higher = more signal.
Assay [6] can be described thus: E. coli growth modulation, two-sided OD650, primary screen, E. coli filamentation project, strain DRC41, 24 h (AID 1093).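 Further: MC1000 strain lacking acrAB efflux and sulA so SOS filamentation is blocked; test concentration not given here.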 The settings on record: OD650, 24 h, higher = more signal, called active from +8 up or from −8 down.
A short description of assay [7]: small-molecule microarray binders of probe aLefty2, primary screen, biochemical, biotinylated probe, 635/667 nm fluorescence (AID 1094).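 Further: score merges spot fluorescence near 667 nm with spot signal-to-noise ratio.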 The settings on record: higher = more signal.
Assay [8] has as its system Noggin (protein binding on small-molecule microarray). In words: Noggin binders on small-molecule microarray, primary screen, biochemical, 635/667 nm fluorescence (AID 1095).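 Further: score merges 667 nm feature fluorescence with signal to noise over triplicate slides.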 To be noted: 635 nm fluorescence, higher = more signal.
The target of assay [9] is Neurogenic locus notch homolog protein 3 (Homo sapiens) (UniProt Q9UM47). The assay can be described thus: NOTCH3 binders on small-molecule microarray, primary screen, biochemical, 635/667 nm fluorescence (AID 1096). The settings on record: NOTCH3 binding, 635 nm fluorescence, higher = more signal.
Assay [10] can be described thus: small-molecule microarray binders of probe aEGFR, primary screen, biochemical, biotinylated probe, 635/667 nm fluorescence (AID 1097).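 Further: probe is a biotinylated anti-EGFR antibody binding compounds printed on slides; score combines fluorescence near 667 nm and signal to noise of each spot.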 To be noted: higher = more signal.
Assay [11] has as its system Plasmodium falciparum Sir2 (PF13_0152, Sir2A). In words: pfSir2 binders on small-molecule microarrays, primary screen, biochemical, small-molecule microarray, 635 nm fluorescence (AID 1098).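 Further: score merges spot fluorescence intensity with its signal-to-noise ratio.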 The settings on record: small-molecule microarray binding, fluorescence 635 nm; higher = more signal.
A short description of assay [12]: small-molecule microarray binders of probe aDKK1, primary screen, biochemical, biotinylated probe, 635/667 nm fluorescence (AID 1099).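 Further: score merges 667nm spot fluorescence with signal to noise across triplicate slides; reference of the scale not given here.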 To be noted: higher = more signal.
The nature of assay [13]: small-molecule microarray binders of probe aCHRDL2, primary screen, biochemical, biotinylated probe, 635/667 nm fluorescence (AID 1100). The settings on record: higher = more signal.
A short description of assay [14]: splicing luciferase reporter signal modulators, primary screen, spliceosome inhibition project, cell-based, HEK293, splice +/- reporter (AID 1101).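 Further: HEK293 cells carrying a splicing-competent luciferase reporter gene; test concentration not given here.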 The settings on record: luminescence, 24 h, higher = more signal, called active from +8 up or from −8 down. (In general: Reporter assays use an easily measured gene product as a stand-in for the process of interest.)
The target in assay [15] is Fibroblast growth factor 10 (Homo sapiens) (UniProt O15520). The assay can be described thus: FGF10 binders on small-molecule microarrays, primary screen, biochemical, small-molecule microarray, 635 nm fluorescence (AID 1102). To be noted: FGF10 binding, fluorescence 635 nm, higher = more signal.
Assay [16] deals with glycogen synthase kinase-3 (GSK3A per assay name; protocol says GSK3B). In words: GSK3 binders on small-molecule microarrays, primary screen, biochemical, small-molecule microarray, 635 nm fluorescence, GSK3A (AID 1103). Further: the record names both GSK3A and GSK3B. To be noted: small-molecule microarray binding, fluorescence 635 nm; higher = more signal.
Assay [17] concerns the target Epidermal growth factor receptor (Homo sapiens) (UniProt P00533). The assay can be described thus: EGFR binders on small-molecule microarrays, primary screen, biochemical, small-molecule microarray, 635 nm fluorescence (AID 1104).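 Further: score merges 667 nm emission intensity with spot signal to noise over triplicate slides.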 To be noted: EGFR binding, higher = more signal.
In assay [18] the target is Follistatin-related protein 3 (Homo sapiens) (UniProt O95633). In words: FSTL3 binders on small-molecule microarrays, primary screen, biochemical, small-molecule microarray, 635 nm fluorescence (AID 1105).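 Further: score merges emission near 667 nm and signal to noise per printed spot across three slides.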 To be noted: FSTL3 binding, higher = more signal.
Assay [19] concerns the target Dickkopf-related protein 1 (Homo sapiens) (UniProt O94907). In words: DKK1 binders on small-molecule microarrays, primary screen, biochemical, small-molecule microarray, 635 nm fluorescence scan (AID 1106).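 Further: score merges emission near 667 nm with signal to noise over three replicate slides.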 To be noted: DKK1 binding, higher = more signal.
Assay [20] deals with Inhibin beta A chain (activin A). In words: INHBA (activin A) binders on microarrays, primary screen, biochemical, small-molecule microarray, 635 nm fluorescence scan (AID 1107).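 Further: mouse activin A protein probed at 4.33 µg/mL on printed slides; score merges bound-protein fluorescence near 667 nm with spot signal-to-noise.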 To be noted: small-molecule microarray binding, higher = more signal.

Sequence of Neurogenic locus notch homolog protein 3 (Homo sapiens) (Q9UM47 whole entry, looked up): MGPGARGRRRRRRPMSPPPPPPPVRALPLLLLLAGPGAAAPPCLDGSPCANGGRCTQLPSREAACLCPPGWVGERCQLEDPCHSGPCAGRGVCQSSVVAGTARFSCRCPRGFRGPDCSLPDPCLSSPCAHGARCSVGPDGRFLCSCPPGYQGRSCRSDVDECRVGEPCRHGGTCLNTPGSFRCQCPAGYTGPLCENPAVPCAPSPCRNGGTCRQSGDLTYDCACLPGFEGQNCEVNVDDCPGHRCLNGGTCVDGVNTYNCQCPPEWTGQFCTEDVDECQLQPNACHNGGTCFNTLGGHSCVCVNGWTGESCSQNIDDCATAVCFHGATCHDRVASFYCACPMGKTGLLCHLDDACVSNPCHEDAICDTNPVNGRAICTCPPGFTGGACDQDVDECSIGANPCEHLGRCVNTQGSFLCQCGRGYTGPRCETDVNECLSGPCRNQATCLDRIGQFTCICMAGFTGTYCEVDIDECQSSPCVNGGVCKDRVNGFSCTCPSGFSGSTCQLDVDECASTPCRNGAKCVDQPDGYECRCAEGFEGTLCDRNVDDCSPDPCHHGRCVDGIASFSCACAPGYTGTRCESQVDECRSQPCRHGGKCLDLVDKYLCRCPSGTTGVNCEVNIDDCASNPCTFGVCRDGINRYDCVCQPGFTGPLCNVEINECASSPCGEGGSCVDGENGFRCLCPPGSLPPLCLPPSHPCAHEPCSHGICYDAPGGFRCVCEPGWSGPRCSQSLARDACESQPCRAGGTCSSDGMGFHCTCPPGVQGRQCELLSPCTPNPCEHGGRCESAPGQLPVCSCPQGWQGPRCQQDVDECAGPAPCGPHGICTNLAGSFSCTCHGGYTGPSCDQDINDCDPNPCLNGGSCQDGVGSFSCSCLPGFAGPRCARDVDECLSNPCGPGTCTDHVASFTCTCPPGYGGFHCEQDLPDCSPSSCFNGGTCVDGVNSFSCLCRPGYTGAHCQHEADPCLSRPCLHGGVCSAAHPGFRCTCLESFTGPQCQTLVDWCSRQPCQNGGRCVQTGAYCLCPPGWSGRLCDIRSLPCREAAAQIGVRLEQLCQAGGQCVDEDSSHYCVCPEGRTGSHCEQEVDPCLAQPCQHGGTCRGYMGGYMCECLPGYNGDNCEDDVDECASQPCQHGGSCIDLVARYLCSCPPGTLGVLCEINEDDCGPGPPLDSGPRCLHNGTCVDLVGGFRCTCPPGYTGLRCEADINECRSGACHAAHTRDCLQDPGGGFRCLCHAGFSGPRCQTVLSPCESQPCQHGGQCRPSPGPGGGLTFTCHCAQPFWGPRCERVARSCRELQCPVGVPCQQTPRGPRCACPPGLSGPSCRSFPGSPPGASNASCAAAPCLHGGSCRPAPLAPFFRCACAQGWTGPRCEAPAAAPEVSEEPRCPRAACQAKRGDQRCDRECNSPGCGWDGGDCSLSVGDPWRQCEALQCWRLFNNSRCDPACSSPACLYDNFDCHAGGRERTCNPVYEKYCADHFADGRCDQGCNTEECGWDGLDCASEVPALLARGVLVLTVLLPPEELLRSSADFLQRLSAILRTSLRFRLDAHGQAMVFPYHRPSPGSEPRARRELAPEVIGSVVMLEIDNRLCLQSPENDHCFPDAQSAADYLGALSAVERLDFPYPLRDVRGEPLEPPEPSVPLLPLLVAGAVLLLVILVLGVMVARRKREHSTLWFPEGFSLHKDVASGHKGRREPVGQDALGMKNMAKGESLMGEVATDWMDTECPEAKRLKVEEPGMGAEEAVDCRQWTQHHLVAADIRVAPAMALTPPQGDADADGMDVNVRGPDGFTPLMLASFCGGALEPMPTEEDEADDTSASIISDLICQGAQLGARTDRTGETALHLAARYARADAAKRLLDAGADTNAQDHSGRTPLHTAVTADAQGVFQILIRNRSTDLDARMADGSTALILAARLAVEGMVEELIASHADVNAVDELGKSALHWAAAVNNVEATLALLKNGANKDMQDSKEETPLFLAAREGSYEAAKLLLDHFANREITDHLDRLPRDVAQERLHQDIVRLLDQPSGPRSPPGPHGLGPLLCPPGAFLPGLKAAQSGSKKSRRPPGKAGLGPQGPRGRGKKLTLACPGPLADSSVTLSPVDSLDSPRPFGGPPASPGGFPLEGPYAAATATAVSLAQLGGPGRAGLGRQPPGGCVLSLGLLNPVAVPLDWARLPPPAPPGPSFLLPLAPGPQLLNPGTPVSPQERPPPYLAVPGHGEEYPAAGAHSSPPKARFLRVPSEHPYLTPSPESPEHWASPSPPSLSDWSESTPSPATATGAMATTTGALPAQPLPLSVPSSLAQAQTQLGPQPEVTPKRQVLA
Sequence of Fibroblast growth factor 10 (Homo sapiens) (O15520 whole entry, looked up): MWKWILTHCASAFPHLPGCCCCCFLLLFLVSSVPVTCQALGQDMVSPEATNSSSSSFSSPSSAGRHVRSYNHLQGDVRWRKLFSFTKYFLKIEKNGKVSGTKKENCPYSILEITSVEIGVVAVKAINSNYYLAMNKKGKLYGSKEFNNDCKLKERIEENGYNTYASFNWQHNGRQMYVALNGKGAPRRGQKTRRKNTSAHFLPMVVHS
Sequence of Dickkopf-related protein 1 (Homo sapiens) (O94907 whole entry, looked up): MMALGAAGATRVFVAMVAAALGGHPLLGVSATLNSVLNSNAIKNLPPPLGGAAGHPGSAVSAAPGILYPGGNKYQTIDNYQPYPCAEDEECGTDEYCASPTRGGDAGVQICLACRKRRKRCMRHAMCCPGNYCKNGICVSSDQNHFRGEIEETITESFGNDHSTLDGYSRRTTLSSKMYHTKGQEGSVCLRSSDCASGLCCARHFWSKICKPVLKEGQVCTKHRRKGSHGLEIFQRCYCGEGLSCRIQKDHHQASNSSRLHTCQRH
Sequence of Epidermal growth factor receptor (Homo sapiens) (P00533 whole entry, looked up): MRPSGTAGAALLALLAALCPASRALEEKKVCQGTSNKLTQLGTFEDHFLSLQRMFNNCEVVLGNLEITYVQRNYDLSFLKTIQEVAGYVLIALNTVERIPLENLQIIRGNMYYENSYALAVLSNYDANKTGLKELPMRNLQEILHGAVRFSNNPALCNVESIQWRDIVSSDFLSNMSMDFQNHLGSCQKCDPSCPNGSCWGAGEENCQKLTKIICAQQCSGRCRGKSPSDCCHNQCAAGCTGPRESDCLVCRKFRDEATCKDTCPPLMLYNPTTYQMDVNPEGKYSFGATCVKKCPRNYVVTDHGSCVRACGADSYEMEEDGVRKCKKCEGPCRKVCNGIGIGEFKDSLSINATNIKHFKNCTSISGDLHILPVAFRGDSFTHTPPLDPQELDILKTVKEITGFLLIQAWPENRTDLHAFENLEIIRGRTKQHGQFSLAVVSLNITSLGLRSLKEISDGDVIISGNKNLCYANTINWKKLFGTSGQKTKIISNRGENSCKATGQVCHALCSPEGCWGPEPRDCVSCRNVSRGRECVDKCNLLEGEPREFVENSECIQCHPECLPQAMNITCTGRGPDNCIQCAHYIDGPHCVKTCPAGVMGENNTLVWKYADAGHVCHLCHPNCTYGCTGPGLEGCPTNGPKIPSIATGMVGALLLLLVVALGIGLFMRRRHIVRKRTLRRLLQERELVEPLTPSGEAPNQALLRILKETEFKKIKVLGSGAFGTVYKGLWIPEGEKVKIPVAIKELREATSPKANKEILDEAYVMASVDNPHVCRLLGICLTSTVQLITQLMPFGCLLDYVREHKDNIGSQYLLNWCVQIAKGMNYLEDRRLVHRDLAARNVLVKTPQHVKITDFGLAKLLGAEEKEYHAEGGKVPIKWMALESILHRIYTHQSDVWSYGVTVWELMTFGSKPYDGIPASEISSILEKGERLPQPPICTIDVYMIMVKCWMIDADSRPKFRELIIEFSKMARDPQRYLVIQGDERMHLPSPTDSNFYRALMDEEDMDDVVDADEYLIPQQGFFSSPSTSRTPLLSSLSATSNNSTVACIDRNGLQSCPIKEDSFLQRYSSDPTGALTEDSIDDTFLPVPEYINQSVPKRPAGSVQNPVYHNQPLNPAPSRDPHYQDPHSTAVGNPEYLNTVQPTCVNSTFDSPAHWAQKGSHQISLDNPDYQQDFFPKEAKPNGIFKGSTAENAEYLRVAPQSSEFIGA
Sequence of Torsin-1A-interacting protein 2 (Homo sapiens) (Q8NFQ8 whole entry, looked up): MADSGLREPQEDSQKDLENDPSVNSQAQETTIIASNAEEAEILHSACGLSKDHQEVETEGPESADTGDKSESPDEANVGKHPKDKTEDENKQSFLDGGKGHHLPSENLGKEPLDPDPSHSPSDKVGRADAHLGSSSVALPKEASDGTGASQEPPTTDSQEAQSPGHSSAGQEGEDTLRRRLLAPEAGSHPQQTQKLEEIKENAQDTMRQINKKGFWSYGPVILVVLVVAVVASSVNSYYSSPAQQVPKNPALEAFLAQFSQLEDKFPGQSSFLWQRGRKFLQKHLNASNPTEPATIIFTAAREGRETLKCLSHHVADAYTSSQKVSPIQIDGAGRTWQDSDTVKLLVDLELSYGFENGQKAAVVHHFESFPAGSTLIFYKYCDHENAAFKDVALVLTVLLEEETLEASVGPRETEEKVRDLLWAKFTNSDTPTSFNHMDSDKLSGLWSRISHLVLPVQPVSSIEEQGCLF
Sequence of Follistatin-related protein 3 (Homo sapiens) (O95633 whole entry, looked up): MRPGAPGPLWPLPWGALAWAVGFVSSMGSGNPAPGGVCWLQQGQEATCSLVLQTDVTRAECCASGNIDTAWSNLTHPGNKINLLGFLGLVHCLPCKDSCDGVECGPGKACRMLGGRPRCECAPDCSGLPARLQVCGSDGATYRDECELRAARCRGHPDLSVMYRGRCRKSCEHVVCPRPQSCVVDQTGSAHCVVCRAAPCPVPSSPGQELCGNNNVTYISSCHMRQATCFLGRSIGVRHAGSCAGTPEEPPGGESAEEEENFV

Take `C=CCNC(=O)[C@@H]1[C@H]2C(=O)O[C@H](c3ccccc3)[C@H](c3ccccc3)N2[C@H](c2ccc(OCCO)cc2)[C@@]12C(=O)N(C(=O)OCCOC)c1ccc(C#CC3=CCCCC3)cc12`: the composite z-score is 1.55 in [1]; 2.83 in assay [5]; -0.0373 in assay [7]; 0.978 in [8]; 1.14 in assay [9]; 0.0209 in assay [10]. In addition, the composite z-score was 1.11 in assay [11]; 0.331 in [12]; -0.112 in [13]; 0.957 in assay [15]; 1.28 in assay [16]; 0.552 in assay [17]. Moreover, the composite z-score was 1.06 in [18], 0.44 in [19] and 0.726 in assay [20]. In addition, the z-score was 1.27 (inactive) in assay [2]; 1.14 (inactive) in [3]; 3.61 (inactive) in assay [4]; -0.741 (inactive) in assay [6]; -0.57 (inactive) in assay [14].
As to `COC(=O)[C@@]1(Cc2ccccc2)[C@H]2c3cc(C(=O)N4CCCC4)n(Cc4ccsc4Br)c3C[C@H]2CN1C(=O)c1ccccc1`, the composite z-score in assay [1] was 0.12; in [5] it was 3.43; in [7] it was 0.41; in [8] it was -0.142; in [9], 1.05; in [10] it was 0.272. In addition, the composite z-score in [11] is 0.31; in assay [12] it was 1.13; in [13] it was 1.37; in [15] it was 0.832; in assay [16], 0.572; in assay [17], -0.105. Besides, the composite z-score in assay [18] was 0.906; in assay [19], -0.825; in [20], 0.748. The z-score in assay [2] was 0.333 (inactive); in assay [3], 1.22 (inactive); in [4] it was 1.35 (inactive); in [6], -0.575 (inactive); in assay [14], -1.31 (inactive).
For `C=CCC(OC(C)=O)[C@@H]1[C@@H](N(Cc2cc3ccccc3o2)C(=O)Cc2ccc(F)cc2)c2cc(OCCCO)ccc2N1C(=O)c1ccc2ccccc2n1` (stereo not given in full), the composite z-score in assay [1] is -0.22; in assay [5], -0.136; in [7], 0.055; in assay [8] it was -0.145; in assay [9], -0.814; in assay [10] it was -0.0573. Also, the composite z-score is -0.278 in [11]; -0.106 in [12]; 0.394 in [13]; -0.0436 in assay [15]; -0.497 in assay [16]; 0.112 in [17]. The figures for the composite z-score in [18], in assay [19] and in [20] were -0.255, 0.0645 and 1.2, respectively. For the same molecule, the z-score in assay [2] is -0.271 (inactive); in assay [3] it was -0.448 (inactive); in assay [4], -0.258 (inactive); in assay [6], -0.494 (inactive); in [14] it was -0.509 (inactive).
Turning to `COc1ccc([Si](C)(C)[C@H]2[C@H](CCn3cc([C@H](O)c4ccccc4)nn3)O[C@@]3(C(=O)N(Cc4cccc(N5C(=O)c6cccc7cccc5c67)c4)c4ccccc43)[C@@H]2C)cc1`, the composite z-score was 0.492 in assay [1]; 1.28 in assay [5]; -0.134 in assay [7]; -1.17 in assay [8]; -0.871 in [9]; -0.21 in assay [10]. In addition, the composite z-score in [11] is 0.661; in [12], -0.0526; in assay [13], 0.837; in [15], -0.718; in assay [16], -1.22; in [17] it was -1.04. The composite z-score in assay [18] was -1.4; in [19], -1.66; in [20], -0.456. For the same molecule, the z-score was -0.844 (inactive) in assay [2]; 0.723 (inactive) in assay [3]; 0.635 (inactive) in assay [4]; -0.666 (inactive) in [6]; -0.762 (inactive) in assay [14].
As to `O=C(O)[C@H]1C[C@H]2C(=O)N3CCC[C@H]3C(=O)N2[C@H]1c1cccc(OCCO)c1`, the composite z-score in assay [1] was 1.04; in assay [5], 2.55; in assay [7], 0.027; in [8] it was 0.287; in [9] it was 0.237; in [10] it was -0.109. In addition, the composite z-score came to 1.6 in assay [11]; 0.0484 in [12]; 0.0998 in [13]; 0.262 in assay [15]; 0.486 in [16]; 0.0626 in [17]. The figures for the composite z-score in assay [18], in assay [19] and in assay [20] were 0.384, 0.884 and -0.0254, respectively. For the same molecule, the z-score in assay [2] is -0.187 (inactive); in assay [3] it was -0.391 (inactive); in [4], 0.0709 (inactive); in assay [6], 0.849 (inactive); in assay [14] it was -0.184 (inactive).
On to `COc1ccc([Si](C)(C)[C@H]2[C@H](CCn3cc([C@H](O)c4ccccc4)nn3)O[C@@]3(C(=O)N(Cc4ccc(N5CCOC5=O)cc4)c4ccccc43)[C@@H]2C)cc1`, for which the composite z-score in assay [1] is -0.562; in assay [5], -0.241; in assay [7], -0.0713; in assay [8], -1.49; in assay [9] it was -0.865; in [10] it was -0.227. Moreover, the composite z-score in assay [11] is -0.215; in assay [12], 0.555; in assay [13], 0.282; in assay [15] it was -1.23; in assay [16] it was -2.18; in assay [17] it was -0.228. The composite z-score in assay [18] was -1.54; in [19] it was -0.958; in assay [20] it was -0.794. Further, the z-score in assay [2] is 1.75 (inactive); in [3], 1.78 (inactive); in assay [4] it was 3.45 (inactive); in [6], 0.28 (inactive); in assay [14], -0.372 (inactive).
